Our source for the Euclidean distance values is the supplement of paper PMC10127200.

The structures appear in SMILES notation. Counter-ions that a name gives are not always drawn.

In this test the test system is A549. Nature of the test: Euclidean distance of Cell Painting phenotypic profile (signed KS, 77 features) to DMSO centroid (dimensionless distance); 5 or 10 uM (library dependent); higher = stronger phenotypic change vs DMSO (phenoactivity). The following applies: 48 h. The essentials:
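Library compounds were applied at 10 or 5 uM, depending on the library, with 0.1% DMSO final, for 48 h to five cancer lines and a healthy fibroblast line. After staining, cells were imaged confocally at 20X across 9 fields per well, and Harmony extracted 77 features, each scored as a signed Kolmogorov-Smirnov statistic against vehicle wells on the same plate. Phenoactivity is the Euclidean distance between each profile and the median vehicle profile, with profiles first plate-position corrected, correlation-weighted and averaged over replicates at the top dose.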
The molecule `O=c1cc(-c2ccccc2)oc2cc(O)c(O)c(O)c12` [Baicalein] gave an Euclidean distance of 1.65.
To `CC[C@H](Nc1ncnc2[nH]cnc12)c1nc2cccc(F)c2c(=O)n1-c1ccccc1` [CAL-101 (Idelalisib. GS-1101)] belongs 0.736.
Turning to `C[C@]12CC[C@H](O)CC1=CC[C@@H]1[C@@H]2CC[C@]2(C)C(n3cnc4ccccc43)=CC[C@@H]12` [Galeterone], the Euclidean distance was 1.11.
To `CC(=O)Nc1nc(C)c(-c2ccc(Cl)c(S(=O)(=O)NCCO)c2)s1` belongs 1.48.
In turn, `OCc1ccccc1` [Benzyl alcohol] came in with an Euclidean distance of 0.876.
As for `C[C@]12CCC(=O)C=C1C=C[C@@H]1[C@@H]2CC[C@@]2(C)[C@H]1CC[C@@]21CCC(=O)O1` [Canrenone], the figure is 0.961.
To `CN1C2CCCC1CC(NC(=O)c1nn(C)c3ccccc13)C2` (stereo not drawn) [Granisetron HCl] belongs 0.903.
To `O=C(/C=C/c1ccc(O)c(O)c1)OCCc1ccccc1` [Caffeic Acid Phenethyl Ester] belongs 2.31.
The molecule `C[C@H](N[C@@H](CCc1ccccc1)C(=O)O)C(=O)N1CCC[C@H]1C(=O)O` [Enalaprilat Dihydrate] yielded an Euclidean distance of 1.17.
On to `O=c1c(-n2ccnn2)c[nH]n1-c1cc(N2CCOCC2)ncn1` [Molidustat (BAY 85-3934)], for which the Euclidean distance turned out to be 0.806.
Consider `COCC(=O)Nc1cc(Sc2ccccc2)ccc1N=C(NC(=O)OC)NC(=O)OC` [Febantel], for which the Euclidean distance is 0.892.
To `OCc1cc([C@@H](O)CNCCCCCCOCCOCc2c(Cl)cccc2Cl)ccc1O` [Vilanterol Trifenate] belongs 0.985; to `Nc1c(CC(=O)O)cccc1C(=O)c1ccc(Br)cc1` [Bromfenac Sodium], 1.01.
